This note sets out measurements from PubChem BioAssay AID608 (Sanford-Burnham Center for Chemical Genomics, 2007).

Structures are written as SMILES. Among all 3,800 compounds or so, about 50 (1%) were called active. How the calls were made is not given here. Some of the results follow. A call without a number means that no potency is given here. Potency and affinity values are given separately.

For this test, the target named is Peptidyl-prolyl cis-trans isomerase FKBP1A (Homo sapiens) (UniProt P62942). The experiment in a line: small-molecule binding to FKBP12 – biophysical, NMR detection (AID 608). Particulars: purified FKBP12.
Sequence of Peptidyl-prolyl cis-trans isomerase FKBP1A (Homo sapiens) (P62942 whole entry, looked up): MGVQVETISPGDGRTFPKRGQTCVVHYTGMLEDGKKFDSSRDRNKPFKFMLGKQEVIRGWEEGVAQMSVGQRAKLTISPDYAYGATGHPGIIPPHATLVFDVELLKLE
With `O=C(Nc1ccc(OCC(=O)N2CCOCC2)cc1)c1cccnc1`, the result was inactive.
